A short description of assay [1]: qHTS assay to identify small molecules that stimulate interleukin-8 (IL-8) secretion (AID 651758; active = well fitted activation curve with a large enough effect in the signal ratio; the % refers to the signal ratio; note: potency is the fitted concentration of half-maximal effect; for activation: 0% is about no effect). In short, it runs like this: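 THP-1 cells (2000/well) exposed to compound 16 h at 37 C; secreted IL-8 then detected by HTRF with cryptate- and XL665-labelled anti-IL-8 antibody pair after 1-3 h at room temperature.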
On the technique in general: qHTS replaces the single test concentration by a dilution series.

The nature of assay [2]: MultiTox-Fluor Cytotoxicity Assay - LYMP1-002 - Dead Cells (AID 960).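 Note: 0% = DMSO and 100% = tetraoctylammonium bromide; nearly all actives have a fitted effect of over 60% in size.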 In a few lines:
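Human lymphoblastoid cells (LYMP1-002), 2500/well in complete medium, were exposed to compounds for 16 hr at 37 C. Dead-cell protease activity was read as bis-AAF-R110 fluorescence (Ex/Em 485/520), normalized to DMSO and 15 uM tetraoctylammonium bromide; AC50 from Hill fits.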

Assay [3] can be described thus: Cell Viability - LYMP2-004 (AID 966).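 Note: cells exposed to compound for 24 h; plate controls were DMSO only for no effect and tetraoctylammonium bromide control for full effect; nearly all actives have a fitted effect of over 65% in size.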 In a few lines:
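Human lymphoblastoid cells (2500/well) in complete medium were treated with compounds for 24 hr at 37 C, then intracellular ATP was measured by CellTiter-Glo luminescence. AC50 values came from Hill-equation fits of concentration-response data.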

The target of assay [4] is Cytochrome P450 1A2 (Homo sapiens) (UniProt P05177). The experiment in a line: p450-cyp1a2 (AID 410; calls by dose curve; note: potency is the fitted concentration of half-maximal effect). In short, it runs like this: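 Human CYP1A2 (20nM) demethylated Luciferin-ME at its Km (100uM) in 100mM KPO4. After 10 min compound preincubation, NADPH regeneration ran the reaction 60 min at room temperature. Luciferin was read by luminescence, normalized to 57 uM furafylline.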
Sequence of Cytochrome P450 1A2 (Homo sapiens) (P05177 whole entry, looked up): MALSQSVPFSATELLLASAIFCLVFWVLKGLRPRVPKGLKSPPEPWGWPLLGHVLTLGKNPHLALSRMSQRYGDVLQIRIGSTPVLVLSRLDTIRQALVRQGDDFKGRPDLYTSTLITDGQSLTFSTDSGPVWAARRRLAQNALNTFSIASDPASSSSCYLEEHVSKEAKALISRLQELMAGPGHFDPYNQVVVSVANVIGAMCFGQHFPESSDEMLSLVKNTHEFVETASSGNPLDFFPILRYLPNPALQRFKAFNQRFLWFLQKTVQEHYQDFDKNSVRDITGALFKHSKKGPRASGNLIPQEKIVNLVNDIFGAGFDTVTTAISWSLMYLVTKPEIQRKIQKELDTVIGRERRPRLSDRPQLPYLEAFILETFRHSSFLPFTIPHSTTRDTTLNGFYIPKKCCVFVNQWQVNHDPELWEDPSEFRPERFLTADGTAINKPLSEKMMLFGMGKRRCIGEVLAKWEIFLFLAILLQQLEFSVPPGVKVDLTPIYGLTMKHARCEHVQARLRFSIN

The target of assay [5] is Glucocorticoid receptor (Homo sapiens) (UniProt P04150). The experiment in a line: GR-GFP Redistribution (AID 450;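 active = compounds whose dose series gives a full or clear partial fitted curve of increased nuclear translocation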; note: potency is the fitted concentration of half-maximal effect). Particulars: U2OS GR-GFP nuclear translocation, laser cytometry, 2 h.
Sequence of Glucocorticoid receptor (Homo sapiens) (P04150 whole entry, looked up): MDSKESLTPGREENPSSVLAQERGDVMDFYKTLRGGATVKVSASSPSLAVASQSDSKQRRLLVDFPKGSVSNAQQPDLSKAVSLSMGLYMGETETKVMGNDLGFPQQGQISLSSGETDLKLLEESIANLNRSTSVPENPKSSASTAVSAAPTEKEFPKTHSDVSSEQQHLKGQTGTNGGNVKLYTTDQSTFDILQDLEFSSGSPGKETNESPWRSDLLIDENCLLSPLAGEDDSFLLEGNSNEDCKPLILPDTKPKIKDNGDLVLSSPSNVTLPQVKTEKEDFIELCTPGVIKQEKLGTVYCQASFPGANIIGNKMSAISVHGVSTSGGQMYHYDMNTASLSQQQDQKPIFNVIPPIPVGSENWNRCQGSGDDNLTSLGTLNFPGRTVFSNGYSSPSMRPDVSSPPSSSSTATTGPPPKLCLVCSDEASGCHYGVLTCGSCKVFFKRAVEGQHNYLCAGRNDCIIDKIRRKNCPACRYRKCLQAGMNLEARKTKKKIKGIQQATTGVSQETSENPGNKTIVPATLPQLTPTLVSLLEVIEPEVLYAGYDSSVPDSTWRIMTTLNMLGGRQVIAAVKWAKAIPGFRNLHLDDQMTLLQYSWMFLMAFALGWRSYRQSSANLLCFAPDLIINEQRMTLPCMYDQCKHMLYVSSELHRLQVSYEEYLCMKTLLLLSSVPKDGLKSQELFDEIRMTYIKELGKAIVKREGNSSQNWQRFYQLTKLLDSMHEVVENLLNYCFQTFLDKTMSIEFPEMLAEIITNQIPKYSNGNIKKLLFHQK
The target is the same in assay [6]. The experiment in a line: GR-EFC Redistribution (AID 451; calls by dose curve; note: potency is the fitted concentration of half-maximal effect). The conditions noted are these: CHO-K1 GR-EFC translocation, beta-gal luminescence, 2 h. In a few lines:
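CHO-K1 cells expressing nuclear EA and GR-ED fragments of b-gal; compounds titrated up to 46 uM final, 2 h at 37 C. GR nuclear translocation read as complemented b-gal luminescence after 1 h RT detection.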

The target of assay [7] is Cytochrome P450 2C9 (Homo sapiens) (UniProt P11712). Nature of the assay: qHTS Assay for Inhibitors and Substrates of Cytochrome P450 2C9 (AID 883). Note: potency is the fitted concentration of half-maximal effect; nearly all actives have a fitted effect of over 60% in size. In a few lines:
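Human CYP2C9 (10nM) with Luciferin-H at 100uM (its KM) in 25mM KPO4; compound preincubated 10 min at 37C, then NADPH regeneration for 60 min at 37C. Luciferin read by luminescence after detection reagent; normalized to 57uM sulphaphenazole as full inhibition.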

The target in assay [8] is Cytochrome P450 3A4 (Homo sapiens) (UniProt P08684). The experiment in a line: qHTS Assay for Activators of Cytochrome P450 3A4 (AID 885). Note: nearly all actives have a fitted effect of over 65% in size. In short, it runs like this:
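Steps: enzyme/substrate mix dispensed; compound added, 10 min RT; NADPH regeneration solution added, 60 min RT; luciferin detection buffer stops reaction; 20 min later luminescence measured.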

The target of assay [9] is Cytochrome P450 2D6 (Homo sapiens) (UniProt P10635). Nature of the assay: qHTS Assay for Inhibitors and Substrates of Cytochrome P450 2D6 (AID 891).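 For activity change, negative = inhibition: luciferin methyl ether substrate demethylated by CYP2D6 with NADPH regeneration; % is set by controls: 0 for no effect and ±100 for the full control effect.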 Note: nearly all actives have a fitted effect of over 60% in size. Note: potency is the fitted concentration of half-maximal effect. In short, it runs like this:
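Human CYP2D6 (5 nM) with 30 uM Luciferin-ME EGE (at Km) in 100 mM KPO4, compound preincubated 10 min, then NADPH regeneration system for 60 min at room temperature. Luciferin read by luminescence; normalized to 1.43 uM quinidine.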

Assay [10] deals with DNA dC->dU-editing enzyme APOBEC-3G (Homo sapiens) (UniProt Q9HC16). Nature of the assay: qHTS for inhibitors of Vif-A3G interactions: Validation (AID 588379). Note: 0% is about no effect. In a few lines:
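HeLa cells stably expressing Vif and A3G-eYFP, 700 cells/well, incubated overnight at 37 deg C, then exposed to compound overnight at 37 deg C. Inhibition of Vif-mediated degradation read as increased yellow fluorescence (Ex 488/Em 500-530) by laser-scanning cytometry.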

The nature of assay [11]: Confirmation and Secondary Assay for Modulators of Hemoglobin Beta Chain Splicing at IVS2 654 locus (AID 910).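 Note: HeLa cells stably carrying EGFP split by mutant beta-globin IVS2-654 intron; % of control where 0% means no effect.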 In a few lines:
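HeLa cells stably expressing EGFP interrupted by β-globin IVS2-654 intron, seeded overnight in Opti-MEM/2% FCS, then treated 2 days at 37 °C. Restored splicing read as total peak GFP intensity per well by laser scanning cytometry (488 nm excitation, 500–520 nm emission); 500 nM antisense PNA as control.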

The nature of assay [12]: Confirmation and Secondary Assay for Modulators of Hemoglobin Beta Chain Splicing at IVS2 705 locus (AID 930).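 Note: HeLa cells stably expressing the EGFP-705 splicing reporter; % of control where 0% means no effect.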 In a few lines:
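HeLa cells stably carrying EGFP interrupted by mutant beta-globin IVS2-705 intron (CMV-driven) were seeded at 500 cells/well, treated next day with compound for 2 days at 37C; corrected splicing restores EGFP, read as total peak GFP intensity per well.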

A short description of assay [13]: qHTS Assay for Identifying Gametocytocidal Compounds (AID 743244).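 For max response: % is set by controls: 0 for no effect and ±100 for the full control effect; actives lower the fluorescent signal which means gametocytes are killed.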 Note: potency is the fitted concentration of half-maximal effect. The conditions noted are these: P. falciparum 3D7 stage III-V gametocytes, alamarBlue, 72 h; max response: stronger effect = lower value. In short, it runs like this: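 Fluorescence at Ex 525/Em 598 nm, recorded 24 h after alamarBlue addition, reports residual metabolic activity of 3D7 gametocytes (stages III–V) following 72 h compound exposure at 37 °C, 5% CO2.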

Assay [14] in a line: qHTS profiling of the MIPE4 collection as inhibitors of Plasmodium falciparum (3D7) proliferation (AID 743344; call rule not given here;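 note: scaled between DMSO vehicle wells and 0.29 µM artemisinin as full inhibition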). The conditions noted are these: P. falciparum 3D7 in erythrocytes, SYBR Green DNA fluorescence, 72 h; at 28.5 µM (top of the series). In short, it runs like this:
(§1)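 Erythrocytes infected with P. falciparum (0.3% parasitemia, 2.5% hematocrit) incubated with compounds 72 h at 37 C, 5% CO2. Lysis with saponin/Triton buffer containing SYBR Green I, overnight at room temperature in the dark; DNA fluorescence (485/535 nm) normalised to 0.29 uM artemisinin and DMSO.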

Assay [15] can be described thus: qHTS profiling of the MIPE4 collection as inhibitors of Plasmodium falciparum (DD2) proliferation (AID 743345; call rule not given here). Particulars: P. falciparum Dd2 in erythrocytes, SYBR Green DNA, 72 h; at 28.5 µM (top of the series). In short, it runs like this:
as §1

The nature of assay [16]: qHTS profiling of the MIPE4 collection as inhibitors of Plasmodium falciparum (DD2) proliferation (Rep 2) (AID 743346; call rule not given here). The conditions noted are these: P. falciparum Dd2 in erythrocytes, SYBR Green DNA, 72 h; at 28.5 µM (top of the series). In short, it runs like this: as §1
The nature of assay [17]: qHTS profiling of the MIPE4 collection as inhibitors of Plasmodium falciparum (HB3) proliferation (AID 743347; call rule not given here;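 note: plate controls were DMSO vehicle wells for no effect and artemisinin wells for full effect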). The conditions noted are these: P. falciparum HB3 in erythrocytes, SYBR Green DNA, 72 h; at 28.5 µM (top of the series). In short, it runs like this:
as §1

Assay [18] can be described thus: Cellular Toxicity (caspase-3) Hek293 (AID 664).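 Note: cells exposed to compound for 16 h at 37 °C before readout.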 In short, it runs like this:
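HEK293 cells were exposed to compounds in complete medium for 16 hr at 37 °C, then caspase-3/7 activity was read by Caspase-Glo 3/7 luminescence after 20 min at room temperature. Data normalized to DMSO and 100 uM tamoxifen; AC50 from Hill fits.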

In assay [19] the target is Thyroid hormone receptor beta (Homo sapiens) (UniProt P10828). Nature of the assay: qHTS assay for small molecule antagonists of thyroid hormone receptor beta signaling (AID 588547; active = well fitted inhibition curve with a large enough effect in the signal ratio, with a control signal flat, not every such curve was filed as active; the % refers to the signal ratio;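 note: cells stimulated with 0.4 nM T3 agonist during compound exposure; % is set by controls: 0 for no effect and ±100 for the full control effect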). The conditions noted are these: TR-UAS-bla HEK293, beta-lactamase ratio, antagonist mode, 18 h. In short, it runs like this:
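TR-UAS-bla GripTite HEK293 cells in 2% charcoal/dextran FBS medium; compounds 0.59 nM to 92 uM with T3 at 0.4nM final, 18 h at 37 C. Beta-lactamase read by CCF4 fluorescence (460/530 nm); Hill fits gave IC50 and efficacy.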

The nature of assay [20]: NFAT Signaling Pathway (AID 444; active = well fitted curve in either direction with a large enough effect, not every such curve was filed as active;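 note: carbachol stimulus at about its EC50 of 1 µM final; % is set by controls: 0 for no effect and ±100 for the full control effect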). The conditions noted are these: Jurkat NFAT-bla M1, carbachol, beta-lactamase ratio, 5 h; at 7.69 µM (top of the series) unless noted. In short, it runs like this:
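Jurkat cells with NFAT-driven β-lactamase reporter and co-expressed M1 receptor, stimulated with carbachol (final 1 uM, ~EC50), compound titration, 5 h at 37 °C. CCF4 loaded 1 h at RT; 460/530 nm ratio gave %activity and AC50.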

Experimental findings from PubChem BioAssay (NCATS) are described below.

Several values for one entry are separate records, joined by “and”; a condition that tells them apart may be missing. Equal entries are not always repeated. Results filed as inconclusive are left out. More than one record can exist for a structure, and the calls need not agree. Activity calls are given as the source filed them. Unless noted, calls come from the whole dose curve; as a rule, active = well fitted curve in the direction sought with a large enough effect; inconclusive = small, poorly fitted or top-dose-only effect, or another doubt; inactive = no such curve, though single readings can be large; an effect the other way counts as inactive or inconclusive.

Sequence of Thyroid hormone receptor beta (Homo sapiens) (P10828 whole entry, looked up): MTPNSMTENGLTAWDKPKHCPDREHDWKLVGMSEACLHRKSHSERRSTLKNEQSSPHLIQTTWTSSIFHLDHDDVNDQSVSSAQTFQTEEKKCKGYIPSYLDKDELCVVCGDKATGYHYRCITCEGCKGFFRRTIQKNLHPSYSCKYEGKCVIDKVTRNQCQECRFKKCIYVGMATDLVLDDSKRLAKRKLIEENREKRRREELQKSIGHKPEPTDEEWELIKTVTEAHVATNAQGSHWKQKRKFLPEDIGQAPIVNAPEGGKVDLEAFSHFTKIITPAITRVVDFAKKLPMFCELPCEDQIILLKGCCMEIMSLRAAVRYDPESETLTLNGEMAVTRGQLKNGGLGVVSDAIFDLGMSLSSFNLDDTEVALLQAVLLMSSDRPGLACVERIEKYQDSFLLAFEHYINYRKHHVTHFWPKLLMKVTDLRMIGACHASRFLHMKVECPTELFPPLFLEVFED
Sequence of Cytochrome P450 3A4 (Homo sapiens) (P08684 whole entry, looked up): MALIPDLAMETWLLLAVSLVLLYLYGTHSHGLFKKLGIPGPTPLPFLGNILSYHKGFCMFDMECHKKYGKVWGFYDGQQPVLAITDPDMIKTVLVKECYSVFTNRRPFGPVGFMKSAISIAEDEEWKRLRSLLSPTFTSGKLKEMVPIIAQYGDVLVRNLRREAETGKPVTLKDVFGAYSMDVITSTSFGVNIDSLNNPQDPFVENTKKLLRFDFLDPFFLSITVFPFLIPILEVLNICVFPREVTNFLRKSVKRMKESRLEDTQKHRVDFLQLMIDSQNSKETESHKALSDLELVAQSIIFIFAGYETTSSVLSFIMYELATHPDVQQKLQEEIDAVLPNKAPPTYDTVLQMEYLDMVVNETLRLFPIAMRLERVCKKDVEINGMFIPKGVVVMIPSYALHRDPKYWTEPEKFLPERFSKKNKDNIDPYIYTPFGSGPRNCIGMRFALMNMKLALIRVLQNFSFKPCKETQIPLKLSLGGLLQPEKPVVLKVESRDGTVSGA
Sequence of Cytochrome P450 2D6 (Homo sapiens) (P10635 whole entry, looked up): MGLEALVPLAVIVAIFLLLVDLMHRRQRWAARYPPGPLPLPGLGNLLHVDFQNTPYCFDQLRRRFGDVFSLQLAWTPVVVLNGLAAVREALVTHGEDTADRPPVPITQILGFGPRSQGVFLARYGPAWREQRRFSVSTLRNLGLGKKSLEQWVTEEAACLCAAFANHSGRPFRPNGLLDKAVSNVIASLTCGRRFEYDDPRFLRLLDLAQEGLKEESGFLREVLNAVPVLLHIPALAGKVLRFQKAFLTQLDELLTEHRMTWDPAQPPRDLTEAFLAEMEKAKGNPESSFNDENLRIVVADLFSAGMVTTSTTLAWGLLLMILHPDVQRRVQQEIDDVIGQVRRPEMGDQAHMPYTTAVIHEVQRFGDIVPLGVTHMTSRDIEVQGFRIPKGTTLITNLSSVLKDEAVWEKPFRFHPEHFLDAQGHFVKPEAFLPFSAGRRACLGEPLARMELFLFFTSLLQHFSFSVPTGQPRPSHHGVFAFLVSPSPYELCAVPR
Sequence of Cytochrome P450 2C9 (Homo sapiens) (P11712 whole entry, looked up): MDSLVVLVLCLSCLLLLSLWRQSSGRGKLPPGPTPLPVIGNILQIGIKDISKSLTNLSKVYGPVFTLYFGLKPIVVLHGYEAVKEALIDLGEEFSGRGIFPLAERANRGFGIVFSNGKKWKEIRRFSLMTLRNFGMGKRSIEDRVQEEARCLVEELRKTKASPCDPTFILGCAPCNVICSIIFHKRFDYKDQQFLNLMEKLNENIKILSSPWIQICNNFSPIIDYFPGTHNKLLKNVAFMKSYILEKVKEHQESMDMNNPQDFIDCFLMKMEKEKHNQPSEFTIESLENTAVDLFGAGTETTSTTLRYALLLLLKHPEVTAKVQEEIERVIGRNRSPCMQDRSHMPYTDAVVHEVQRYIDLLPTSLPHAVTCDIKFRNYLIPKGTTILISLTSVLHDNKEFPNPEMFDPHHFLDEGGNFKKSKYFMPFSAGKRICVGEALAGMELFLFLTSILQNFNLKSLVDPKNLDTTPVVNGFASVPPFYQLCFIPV
Sequence of DNA dC->dU-editing enzyme APOBEC-3G (Homo sapiens) (Q9HC16 whole entry, looked up): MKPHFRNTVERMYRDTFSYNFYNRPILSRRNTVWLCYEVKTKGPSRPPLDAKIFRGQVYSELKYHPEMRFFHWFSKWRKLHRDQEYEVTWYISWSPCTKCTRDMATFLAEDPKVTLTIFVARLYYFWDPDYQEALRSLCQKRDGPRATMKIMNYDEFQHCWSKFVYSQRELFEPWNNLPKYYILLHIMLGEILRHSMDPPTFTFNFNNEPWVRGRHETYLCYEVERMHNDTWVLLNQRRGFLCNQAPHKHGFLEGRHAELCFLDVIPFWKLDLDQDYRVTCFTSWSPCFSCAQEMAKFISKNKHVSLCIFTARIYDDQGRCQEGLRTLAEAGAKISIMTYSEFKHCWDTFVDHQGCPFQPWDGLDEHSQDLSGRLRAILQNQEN

As for `c1ccc2scnc2c1`, the Potency entry in assay [1] is “inactive”.
Regarding `O=C(O)c1ccccc1C(c1ccc(O)cc1)c1ccc(O)cc1`, the Potency entry in assay [2] was “inactive”.
On to `O[C@@H]([C@H](O)[C@@H](O)CBr)[C@@H](O)CBr`, for which the Potency entry in [2] is “inactive”.
For `O=S(=O)(O)c1ccccc1`, in [3], the Potency result is “inactive”.
Regarding `O=c1cc(-c2cccc(O)c2)oc2c(O)c(O)ccc12`, the Potency was 0.1 µM (active) in assay [4], > 46 µM (inactive) in [5], > 46 µM (inactive) in assay [6] and 1.58 µM (active) in [7]. The result in [8] and in [10] was inactive. Moreover, the Potency result in [9] was “inactive”.
As for `O=C1CCc2ccccc2O1`, in assay [3], the Potency entry was “inactive”.
`CCCCCCCCCCCCC[N+](C)(C)Cc1ccccc1`: the Potency result in assay [11] and in assay [12] was “inactive” each time.
As to `COc1cc(/C=C/C(=O)N2CCC=CC2=O)cc(OC)c1OC`, the Potency result in assay [11] and in [12] was “inactive” throughout.
For the compound `N[C@@H](C(=O)N[C@@H]1C(=O)N2C(C(=O)O)=C(Cl)CC[C@H]12)c1ccccc1`, the max response in [13] is 3.49% (inactive).
Take `N=C(N)c1ccc(OCCCOc2ccc(C(=N)N)cc2Br)c(Br)c1`: the Potency in [13] is 7.08 µM (active).
The compound `Nc1cccc(-c2csc(NC(=O)CCCCCCC(=O)NO)n2)c1` had a parasite growth, % of DMSO control in assay [14] of 5.04%. The compound also returned a parasite growth remaining, % of DMSO control (lower = more inhibition) in assay [15] of 7.08%. The compound also gave a parasite growth, % of control (lower = inhibition) in [16] of 11.6%. For the same compound, in [17], the growth, % of control was determined as 8.11%.
`Cc1c(N=C=O)cccc1N=C=O`: in [18], the result was inactive.
With `CCCCC(CC)CN` (stereo not given), the Potency result in [2] is “inactive”. Moreover, in [19], the activity change % (negative = inhibition) was 20% (inactive) and -6.26% (inactive). For the same compound, the Potency in [1] is 75 µM (active) and inactive.
For the compound `COC(=O)c1ccc(C)cc1`, the Potency result in [3] was “inactive”. For the same compound, in assay [19], the activity change % (negative = inhibition) is -22.1% (inactive) and -12.5% (inactive).
As for `O=C1c2ccccc2C(=O)C1c1ccc2ccccc2n1`, the activity change, negative = inhibition in [20] is 21.8% [at 17.2 µM] (inactive). Further, the Potency in assay [5] was > 20.6 µM (inactive). Moreover, the Potency result in assay [3] was “inactive”.
For `CC1=CC(C)(C)Nc2ccccc21`, the outcome in assay [18] and in [8] was inactive. In assay [1], the Potency result is “inactive”.
For the compound `CN1CC[C@H](CN2c3ccccc3Sc3ccccc32)C1`, the Potency was 5.01 µM (active) in assay [4], 0.126 µM (active) in [9] and 18.7 µM (active) in [13]. The activity change, negative = inhibition in assay [20] is -75.3% (active).
`COCC(=O)O`: the activity change % (negative = inhibition) in assay [19] is -5.02% (inactive) and -7.68% (inactive).
As for `CCC(C)c1ccccc1O` (stereo not given), the outcome in [18] was inactive.
